Hit rate of the full screen: of about 400,000 compounds, about 2,100 (0.53%) were called active. Not shown: some 14% with an inconclusive outcome. The rule behind the calls is not given here. Shown is part of a subset that was picked to be rich in actives.
target: Ataxin-2 (Homo sapiens) (UniProt Q99700); assay: qHTS for Inhibitors of ATXN expression.; assay type: functional
Sequence (Q99700 whole entry): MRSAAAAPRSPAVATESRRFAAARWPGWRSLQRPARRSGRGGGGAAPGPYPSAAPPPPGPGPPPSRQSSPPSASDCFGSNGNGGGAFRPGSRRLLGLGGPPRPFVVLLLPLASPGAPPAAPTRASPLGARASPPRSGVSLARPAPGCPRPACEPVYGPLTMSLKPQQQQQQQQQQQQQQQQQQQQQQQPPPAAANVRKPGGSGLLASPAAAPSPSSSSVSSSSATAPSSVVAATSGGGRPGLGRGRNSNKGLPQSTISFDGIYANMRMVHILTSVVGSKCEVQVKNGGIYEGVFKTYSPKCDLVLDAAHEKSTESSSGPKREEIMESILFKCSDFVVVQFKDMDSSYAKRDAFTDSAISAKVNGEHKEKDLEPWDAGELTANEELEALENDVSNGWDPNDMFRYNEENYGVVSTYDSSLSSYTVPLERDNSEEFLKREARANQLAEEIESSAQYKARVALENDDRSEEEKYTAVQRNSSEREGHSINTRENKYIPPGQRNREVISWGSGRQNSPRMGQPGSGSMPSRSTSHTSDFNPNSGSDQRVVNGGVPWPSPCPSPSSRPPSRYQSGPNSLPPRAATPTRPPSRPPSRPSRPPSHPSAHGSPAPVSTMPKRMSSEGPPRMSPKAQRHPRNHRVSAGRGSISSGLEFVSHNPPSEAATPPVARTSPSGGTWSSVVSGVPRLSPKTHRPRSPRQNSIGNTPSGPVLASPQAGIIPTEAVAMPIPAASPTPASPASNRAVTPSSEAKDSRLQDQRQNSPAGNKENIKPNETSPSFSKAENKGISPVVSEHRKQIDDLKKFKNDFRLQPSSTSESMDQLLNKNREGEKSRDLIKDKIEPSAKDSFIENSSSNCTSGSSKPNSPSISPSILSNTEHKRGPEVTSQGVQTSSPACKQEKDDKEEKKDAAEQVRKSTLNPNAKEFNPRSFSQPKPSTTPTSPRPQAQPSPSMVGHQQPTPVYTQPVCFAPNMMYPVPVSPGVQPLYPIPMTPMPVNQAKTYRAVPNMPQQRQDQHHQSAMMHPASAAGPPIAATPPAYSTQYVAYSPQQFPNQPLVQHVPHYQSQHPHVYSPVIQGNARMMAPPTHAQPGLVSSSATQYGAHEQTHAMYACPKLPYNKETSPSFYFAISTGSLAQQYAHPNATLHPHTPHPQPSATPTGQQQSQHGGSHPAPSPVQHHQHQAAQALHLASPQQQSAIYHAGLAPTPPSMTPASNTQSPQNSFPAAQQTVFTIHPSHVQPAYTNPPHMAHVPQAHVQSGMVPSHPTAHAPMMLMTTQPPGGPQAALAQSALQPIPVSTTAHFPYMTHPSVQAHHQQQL

SMILES	Potency
Cc1ccc(-c2cc(-c3ccco3)c3c(N)c(C(=O)NN)oc3n2)cc1	inactive
Cc1cc(Nc2cccc(Cl)c2)nc2ccc(NC(=O)c3cncc(Br)c3)cc12	inactive
CCOc1ccc(CCN2C(=O)C(=O)N([C@@H](CC(C)C)CN3CCC[C@@H]3CN3C(=O)C(=O)NC[C@@H]3Cc3ccccc3)C[C@@H]2CC(C)C)cc1	39.8 µM (active)
CC(C)C[C@H]1CNC(=S)N1C[C@H]1CCCN1C[C@H](Cc1ccc(O)cc1)N1C[C@H](Cc2ccc(O)cc2)N(CCc2ccccc2)C1=S	15.8 µM (active)
COc1ccc(CNC(=O)COC(=O)c2ccc(C)c(S(=O)(=O)N3CCOCC3)c2)cc1OC	inactive
COc1cc(OC)c(OC)cc1CN1CCc2nc(Nc3ccc4c(c3)OCCO4)ncc2C1	inactive
Cc1cc(/C=N/NC(=O)Cn2c3ccccc3c(=O)c3ccccc32)c(C)n1-c1ccc(Cl)cc1	inactive
CC(C)(C)NC(=O)NCc1cccnc1	inactive
N#Cc1c(N)n(CCNC(=O)c2cccs2)c2nc3ccccc3nc12	inactive
Cc1ccsc1CN(C)CC(=O)NCC(=O)Nc1ccc(F)cc1	inactive
Cc1sc2c(c1C)C(O)=C(/C=N/c1ccccn1)S(=O)(=O)N2C	inactive
Oc1nc2c(O)ncnc2nc1-c1ccccc1	inactive
O=C(CSc1c2c(nc3ccc(Cl)cc13)CCCC2)NCCCN1CCOCC1	35.5 µM (active)
Cc1cc(=O)oc2cc(NS(=O)(=O)c3ccccc3)ccc12	inactive
COc1ccc2[nH]c(CN3CCN(CCC(C)C)C(CCO)C3)c(C)c2c1 (configuration not stated)	inactive
COc1ccc(C(=O)/C=C/C(=O)N(Cc2ccccc2OC)C(C(=O)NC2CCCCC2)c2ccncc2)c(O)c1 (configuration not stated)	26.7 µM (active)
Cc1nc2nc(SCC(=O)O)nn2c(C)c1Cc1ccccc1Cl	inactive
COCCCNC(=O)C[S+]([O-])Cc1nc(-c2ccccc2C)oc1C (configuration not stated)	inactive
CC[n+]1c(/C=C/C=C/N(C(C)=O)c2ccccc2)sc2ccccc21	35.5 µM (active)

SMILES	Potency
NNC(=O)c1cc2c(ccc3ccccc32)o1	inactive
CCCn1nc(NC(C)=O)c2cc3cccc(C)c3nc21	inactive
O=C(CCl)Nc1cccc2ncccc12	31.6 µM (active)
CCn1c2ccccc2c(=O)c2ccccc21	inactive
COc1ccc(NC(=O)c2cc(S(=O)(=O)N3CCCC3)ccc2C)cn1	inactive
Cc1nn2c(nc(N3CCCCC3)c3ccccc32)c1C=O	inactive
Cc1cc(-c2nc(-c3ccncc3)no2)ccc1[N+](=O)[O-]	inactive
CCCn1c(CC)nc([N+](=O)[O-])c1S(=O)(=O)c1ccccc1	35.5 µM (active)
CCN(C(=O)c1cc2c(=O)n3ccccc3nc2n1C)C1CCCCC1	inactive
CCOC(=O)N(C)c1c(CC)nc2c(OCc3ccc(Cl)cc3)cccn12	20 µM (active)
CCOC(=O)CC(NC(=O)CCc1c(C)nc2c(-c3ccccc3)c(C)nn2c1C)c1ccc(OC(C)C)cc1 (configuration not stated)	39.8 µM (active)
NS(=O)(=O)c1ccc(CCN2C(=O)/C(=C\c3ccc(Cl)cc3)SC2=S)cc1	17.8 µM (active)
COc1ccc(-c2csc(NC(=O)CCNC(=O)c3ccco3)n2)cc1OC	inactive
CCN(CC)S(=O)(=O)c1cc(OC)ccc1N=Nc1ccc(O)c2ncccc12	10 µM (active)
COc1cc(/C=C(\C#N)c2ccccn2)ccc1OCc1ccccc1	inactive
C=CCC[C@@H](Cc1ccc(F)cc1)C(=O)OC[C@@H](Cc1c[nH]c2ccccc12)NC(=O)[C@H](CC=C)CC(=O)N(CCO)Cc1ccccc1	22.4 µM (active)
C=CCO/C(O)=C1\C(C)=NC(SCC(=O)Nc2nccs2)=C(C#N)C1c1ccc(Cl)cc1 (configuration not stated)	inactive
CCN(CC(=O)NCc1cccs1)C(=O)/C=C/c1ccc(F)cc1	inactive
N#CCc1nc(C(c2ccccc2)c2ccccc2)no1	inactive

SMILES	Potency
CCCCN(C)Cc1cc(=O)oc2cc3c(cc12)CCCC3	inactive
CCCN(CC(=O)Nc1ccccc1C)C(=O)c1ccc(N2CCCC2=O)cc1	inactive
Cc1ccc2sc(-c3ccc(NC(=O)/C=C\C(=O)O)cc3)nc2c1	inactive
CNC(=S)N/N=C(\C)c1ccc2c(c1)OCO2	44.7 µM (active)
CC(=O)NCc1ccc(C(=O)CCl)s1	16.8 µM (active)
CCOc1ccc(CNC(=O)C2CCCN(c3nnc(C)c4c(C)n(-c5ccccc5)nc34)C2)cc1 (configuration not stated)	15.8 µM (active)
CCN1CCN(Cc2c(O)ccc3c2O/C(=C\c2ccccc2)C3=O)CC1	inactive
COc1ccc(C(=O)N2CCOC2CNC(=O)C(=O)NCc2ccc3c(c2)OCO3)cc1 (configuration not stated)	inactive
COc1ccc(Cl)cc1CC1(C)C(=O)Nc2ccc(S(=O)(=O)NC3CCCCC3)cc21 (configuration not stated)	35.5 µM (active)
CC(=O)Nc1ccc(NC(=O)C(C)OC(=O)CCSc2ccccc2Cl)cc1 (configuration not stated)	inactive
Cn1nc([N+](=O)[O-])nc1Sc1cccc2cccnc12	7.94 µM (active)
CCCCCCc1cc2cc(-c3nnc(-c4ccccc4O)o3)c(=O)oc2cc1O	inactive
CCC/C=C/c1ccc(CN2C(CC(C)C)C(=O)N(Cc3cn(CCC4OCCCO4)nn3)CCS2(=O)=O)cc1 (configuration not stated)	39.8 µM (active)
Cc1c(O)ccc2c(-c3ccccc3)cc(=O)oc12	inactive
CCn1ccnc1CN1CCc2c([nH]c3ccccc23)C1CC(C)C (configuration not stated)	inactive
Cc1cc(NC(=O)CSc2nc3c(cc2C#N)CCCC3)no1	inactive
Cc1c(CC(=O)NCc2ccccc2)c(=O)oc2c(C)c(O)ccc12	inactive
COCCCn1c(=N)c(C(=O)NC2CCCC2)cc2c(=O)n3cccc(C)c3nc21	inactive
CC(=O)c1c(C)oc2ccc(N(C(C)=O)S(=O)(=O)c3ccc(Cl)c([N+](=O)[O-])c3)cc12	31.6 µM (active)

Reference: ChEMBL document CHEMBL1201862, “PubChem BioAssay data set” (2004)
